Laboratory results: PubChem BioAssay (NCI)
The panel holds about 83,000 compounds, 20% with a hit somewhere; the sample as a whole holds those more often.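 Values shown are percent growth following 48 h exposure of cells in 96-well plates to a single concentration of compound; below 10 was considered active.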 Unmarked numbers belong to inactive results. Calls of active or inactive are those of the source.

How the values were obtained:
Assay in all cases: NCI-60 one-dose screen, 48 h (100 = growth as untreated, 0 = no growth, -100 = all killed)
Conditions in all cases: 10 µM
SR leukemia = test system: SR leukemia
RPMI-8226 leukemia = test system: RPMI-8226 leukemia
OVCAR-8 ovarian = test system: OVCAR-8 ovarian
OVCAR-5 ovarian = test system: OVCAR-5 ovarian
SK-OV-3 ovarian = test system: SK-OV-3 ovarian
OVCAR-3 ovarian = test system: OVCAR-3 ovarian
HS 578T breast = test system: HS 578T breast
NCI/ADR-RES ovarian = test system: NCI/ADR-RES ovarian
OVCAR-4 ovarian = test system: OVCAR-4 ovarian
IGROV1 ovarian = test system: IGROV1 ovarian

SMILES	growth (SR leukemia)	growth (RPMI-8226 leukemia)	growth (OVCAR-8 ovarian)	growth (OVCAR-5 ovarian)	growth (SK-OV-3 ovarian)	growth (OVCAR-3 ovarian)	growth (HS 578T breast)	growth (NCI/ADR-RES ovarian)	growth (OVCAR-4 ovarian)	growth (IGROV1 ovarian)
CCOc1ccccc1/C=N/N1CCCCCC1	89.3%	110%	103%	107%	95.9%	97.1%	96%	100%		
CN(C)CCCSc1ccccc1NC1=C(Cl)C(=O)C(Nc2ccccc2SCCCN(C)C)=C(Cl)C1=O	2.97% (active)	45.8%		33.4%	93.6%	-93% (active)	87.1%	72.4%	-95.3% (active)	-63.5% (active)
CC(=O)OC1CC2C(C)(C)CCC[C@]2(C)C2=C1C(O)=C(C(C)C)C(=O)C2=O (some centres undefined)	2.66% (active)	4.43% (active)	13.4%	-39.3% (active)	19.3%	-54% (active)	28.9%	3.62% (active)		
CN(C)CCCOc1ccc(NC2=C(Cl)C(=O)C(Nc3ccc(OCCCN(C)C)cc3)=C(Cl)C2=O)cc1	-1.57% (active)	-44.1% (active)		-60.6% (active)	24.4%	-98.3% (active)	-0.291% (active)	8.96% (active)	-98.9% (active)	-68.2% (active)
CCn1c(SC/C(=N/O)c2ccccc2)nnc1-c1ccccc1	94.8%	89.7%		96.8%	89.7%	121%	101%	103%	85.5%	106%
N#Cc1ccc(C(=O)CSc2nccc(Nc3ccc(C(=O)O)cc3)n2)cc1	106%	108%		102%	106%	110%	98.7%	108%	115%	102%
COc1cc(-c2nn(-c3cccc(NC(=O)CCN4CCN(Cc5ccccc5)CC4)c3)cc2-c2ccncc2)ccc1Cl	-28.5% (active)	-23.2% (active)		22.9%	22.3%	7.04% (active)	2.23% (active)	-21.4% (active)	36.2%	31.9%
OCC1OC(n2ccc3c(NO)ncnc32)C(O)C1O (centres undefined)	-30.2% (active)	-21.7% (active)		-3.92% (active)	1.15% (active)	-31.7% (active)	-11% (active)	-53.5% (active)	-5.14% (active)	-32.1% (active)
CCN(CC)CCCC(C)Nc1c2ccc(Cl)cc2nc2ccc(OC)cc12 (centres undefined)	0.997% (active)	-6.19% (active)	16.6%		39.3%	31%	57.4%	31.9%	-7.7% (active)	
COc1ccc(C(=O)CSc2nc(-c3cc(OC)ccc3OC)cc(-c3ccc(OC)cc3)c2C#N)cc1	90.1%		105%	85.8%	87.1%	97%	103%	45.1%	98.1%	102%
COc1cc(CNC(=O)C2CSC3(C)c4ccccc4C(=O)N23)cc(OC)c1OC (centres undefined)	77.4%	90.2%		102%	104%	112%	94.1%	102%	97%	107%
O=C(CCc1nnc2sc(-c3cc(O)c(O)c(O)c3)nn12)c1nc2ccccc2[nH]1	49.6%	87%		117%	104%	119%	88.2%	94.2%		109%
COc1ccc2nc(Cl)c(Cn3nnc(Cc4ccccc4)n3)cc2c1	22.9%		40.5%	82.8%	49.4%	49.8%	68.9%	20.1%	19.7%	43.2%
COc1ccc(-c2nn(-c3cccc(Cl)c3)cc2C=C(C#N)C#N)cc1	-61.6% (active)		24.2%	29%	-0.205% (active)	-23.6% (active)	24.5%	2.52% (active)	7.22% (active)	12.2%
COc1ccc(-c2cc(-c3ccccc3)nc(SCCCC(=O)NO)n2)cc1	12.3%		6.59% (active)	17%	-20.5% (active)	-22.8% (active)	13.8%	-40.5% (active)	13.5%	-32.6% (active)
COc1ccc(-c2nn(-c3cccc(Cl)c3)cc2-c2cc(-c3ccccc3)nc(N)n2)cc1	11.3%		67.9%	59%	98.5%	72.2%	62%	53.3%	56.1%	83.7%
Cc1c2cnccc2c(C)c2c1c1cc(O)ccc1n2C(C)C	-17.1% (active)		7.98% (active)	69.2%	-15.7% (active)	21.5%	3.64% (active)	1.26% (active)	25%	7.7% (active)
Nc1ccccc1NC(=O)c1ccc(CCCC(=O)Nc2ccc(C3CC3N)cc2)cc1 (centres undefined)	31.5%		17.3%	33.1%	32.4%	25.4%	36.7%	98.6%	49.7%	44.3%
O=C(CCCSc1nc(-c2ccc(Cl)cc2)cc(-c2ccc(Cl)cc2)n1)NO	7.59% (active)		13.7%	18%	14.2%	5.4% (active)	53.5%	-28.7% (active)	19.2%	24.8%
COc1cc(-c2ccc[nH]2)[nH]c1/C=C1\N=C(C)C(C(=O)NC(C)C)=C1C	-15.5% (active)		14.7%	43.2%	50.7%	19.5%	39.1%	17.6%	23.5%	34%
COC(=O)C1OC1c1cc([N+](=O)[O-])ccc1OC (centres undefined)	84.4%		105%	105%	92.1%	109%	111%	101%	101%	93%
COc1ccc(-c2nn(-c3cccc(Cl)c3)cc2-c2c(C#N)c(=O)n3[nH]c(-c4ccc(C)cc4)nc3c2C#N)cc1	1.64% (active)		14.3%	87%	55.7%	97%	43.4%	51.2%	57.1%	38.5%
CC[C@@H](C(=O)[C@@H](C)[C@@H](O)[C@H](C)[C@@H]1O[C@@H]([C@@H](CC)C(=O)N(CC)CC)CC[C@@H]1C)C1O[C@]2(C=CC(=O)[C@]3(CC[C@@](C)([C@H]4CC[C@](O)(CC)[C@H](C)O4)O3)O2)[C@H](C)C[C@@H]1C (some centres undefined)	41.1%		29%	29.7%	49.8%	21.6%	28.4%	10.5%	34.3%	34.9%
O=C1c2c(c3c4ccccc4n(CCCCCCN4CCOCC4)c3c3[nH]c4ccccc4c23)C(=O)N1O	-26.2% (active)		3.72% (active)	127%	93%	88.7%	106%	43.9%	103%	40.6%
Clc1nc2ccccc2cc1Cn1nnc(Cc2ccccc2)n1	37%		71.6%	104%	57.4%	59.5%	76.6%	52.1%	29.7%	50.9%
COCCn1cc(-c2nc(-c3cccnc3)cs2)c2cc(F)ccc21	63.5%		102%	92.7%	7.36% (active)	94.1%	98.6%	86%	95.6%	110%
O=C(Nc1cc([N+](=O)[O-])c2[nH]c(=O)c3ccccc3c2c1)C(F)(F)F	52.3%		77.2%	104%	81.2%	106%	105%	76.9%	92.6%	93.6%
